Assay results taken from PubChem BioAssay (NCI).
Compounds without any hit were thinned out: in the full panel of roughly 79,000, 15% have a hit. Active and inactive are the calls of the source. Rule as the data show it: active = growth inhibition above about 70%; inactive = the rest.

How the values were obtained:
[1] = NCI Yeast Anticancer Drug Screen. Data for the rad52 strain (AID 147);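 also: 0% = growth of vehicle-treated control cultures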; conditions: S. cerevisiae rad52 mutant growth inhibition, stronger effect = higher value
Summary of the method: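 Measured: yeast growth inhibition. System: strain with a defined DNA damage repair alteration. Reference: vehicle-treated control cultures.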

[2] = NCI Yeast Anticancer Drug Screen. Data for the wt1 strain (AID 149);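 also: 0% = growth of vehicle-treated wt1 cultures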; conditions: S. cerevisiae wt1 strain (SPY 50644) growth inhibition, stronger effect = higher value
Summary of the method: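 Measured: growth of wt1 yeast under compound versus vehicle treatment, reported as inhibition.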

[3] = NCI Yeast Anticancer Drug Screen. Data for the rad50EPP+ strain (AID 151);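 also: 0% = growth of vehicle-treated control cultures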; conditions: S. cerevisiae rad50 mutant strain, stronger effect = higher value
Summary of the method: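 One strain with a rad50 alteration (rad50EPP+) was compound-treated, its growth then compared to that of vehicle controls.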

[4] = NCI Yeast Anticancer Drug Screen. Data for the mgt1 strain (AID 153); conditions: S. cerevisiae mgt1 mutant growth inhibition, stronger effect = higher value
Summary of the method: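 After exposure of the mgt1 yeast mutant to compound, growth was measured and reported as inhibition compared with vehicle controls.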

[5] = NCI Yeast Anticancer Drug Screen. Data for the rad50 strain (AID 155);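 also: 0% = growth of vehicle-only cultures of the same strain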; conditions: S. cerevisiae rad50 strain growth inhibition, stronger effect = higher value
Summary of the method: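 Growth of the mutant yeast was measured after compound exposure and referenced to vehicle-treated cultures.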

[6] = NCI Yeast Anticancer Drug Screen. Data for the mec2-1 strain (AID 157); conditions: S. cerevisiae mec2-1 strain, stronger effect = higher value
Summary of the method: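 Test agents were screened against the mec2-1 yeast strain, with defined DNA repair or cell cycle alteration. Growth was scored as inhibition against vehicle-only controls.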

[7] = NCI Yeast Anticancer Drug Screen. Data for the rad14 strain (AID 159);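 also: 0% = growth of vehicle-treated control cultures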; conditions: S. cerevisiae rad14 strain growth inhibition, stronger effect = higher value
Summary of the method: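 Here, inhibition of yeast growth was measured after compound exposure, using a strain with a genetic defect in DNA damage repair and vehicle-treated cultures as the reference.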

[8] = NCI Yeast Anticancer Drug Screen. Data for the sgs1 mgt1 strain (AID 161);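 also: 0% = growth of cultures given vehicle only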; conditions: S. cerevisiae sgs1 mgt1 strain, stronger effect = higher value
Summary of the method: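 Mutant yeast exposed to compound; growth scored against vehicle-only wells.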

[9] = NCI Yeast Anticancer Drug Screen. Data for the CLN2oe strain (AID 163);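 also: 0% = growth of vehicle-only control cultures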; conditions: S. cerevisiae CLN2oe strain, stronger effect = higher value
Summary of the method: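 Here, growth inhibition in a cell-cycle-altered yeast strain after compound exposure was quantified against vehicle control growth.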

[10] = NCI Yeast Anticancer Drug Screen. Data for the cln2 rad14 strain (AID 165);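 also: 0% = growth equal to vehicle treated cultures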; conditions: S. cerevisiae cln2 rad14 strain, stronger effect = higher value
Summary of the method: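 Growth of compound-exposed yeast (cln2 rad14 genotype) measured and expressed as inhibition relative to vehicle.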

[11] = NCI Yeast Anticancer Drug Screen. Data for the bub3 strain (AID 167); conditions: S. cerevisiae bub3 mutant strain, stronger effect = higher value
Summary of the method: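 Whole-cell yeast assay. The mutant strain was incubated with compounds, and growth inhibition was determined by comparison with vehicle-treated cells.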

[12] = NCI Yeast Anticancer Drug Screen. Data for the wt2 strain (AID 169);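 also: 0% = growth of vehicle-treated yeast cultures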; conditions: S. cerevisiae wt2 strain growth inhibition, stronger effect = higher value
Summary of the method: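 Genetically defined yeast strains from a DNA-repair/cell-cycle panel were used. Compound-exposed yeast growth was measured, and the inhibition was calculated relative to vehicle treatment.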

[13] = NCI Yeast Anticancer Drug Screen. Data for the mlh1 strain (AID 171);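 also: 0% = growth of vehicle-treated control cultures of the same strain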; conditions: S. cerevisiae mlh1 strain growth inhibition, stronger effect = higher value
Summary of the method: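 Here the genetically defined yeast mutant is grown with each compound, and the extent to which its growth falls below that of vehicle-exposed cells is reported.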

[14] = NCI Yeast Anticancer Drug Screen. Data for the sgs1 strain (AID 173);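 also: 0% = growth of vehicle-only control cultures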; conditions: S. cerevisiae sgs1 mutant, stronger effect = higher value
Summary of the method: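 Relative growth inhibition, referenced to vehicle, was determined in a yeast strain with a defined alteration affecting DNA damage repair or cell cycle control after compound exposure.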

[15] = NCI Yeast Anticancer Drug Screen. Data for the mlh1 rad18 strain (AID 175); conditions: S. cerevisiae mlh1 rad18 strain growth inhibition, stronger effect = higher value
Summary of the method: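 In this whole-cell yeast screen, a strain with altered DNA damage repair is challenged with compound, and its growth is measured against matched vehicle-treated controls.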

[16] = NCI Yeast Anticancer Drug Screen. Data for the rad18 strain (AID 177); conditions: S. cerevisiae rad18 mutant growth inhibition, stronger effect = higher value
Summary of the method: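 Screen uses a yeast strain with a defined lesion in DNA damage repair; compound effect is read as loss of growth compared to untreated vehicle cultures.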

[17] = at 5.0 µM (retest, dose inferred, filed as 0.5)
[18] = at 50.0 µM (retest, dose inferred, filed as 5.0)

Measured: growth inhibition

Cc1c(C(=O)/C=C/c2ccccc2[N+](=O)[O-])[n+](=O)c2ccccc2n1[O-]
active: [1]; at 1.2 µM 78% | [1]; at 3.7 µM 90% | [1]; at 11.0 µM 93% | [1]; at 33.0 µM 93% | [1]; at 100.0 µM 93% | [3]; at 11.0 µM 77% | [3]; at 33.0 µM 76% | [3]; at 100.0 µM 79% | [4]; at 11.0 µM 93% | [4]; at 33.0 µM 94% | [4]; at 100.0 µM 96% | [5]; at 3.7 µM 86% | [5]; at 11.0 µM 90% | [5]; at 33.0 µM 91% | [5]; [18] 84% | [5]; at 50.0 µM 97.5% | [5]; at 100.0 µM 92% | [6]; at 11.0 µM 77% | [6]; at 33.0 µM 85% | [6]; [18] 83% | [6]; at 50.0 µM 90.5% | [6]; at 100.0 µM 89% | [7]; at 11.0 µM 73% | [7]; at 33.0 µM 74% | [7]; at 100.0 µM 76% | [8]; [18] 98% | [8]; at 50.0 µM 98% | [10]; at 50.0 µM 94.5% | [11]; at 50.0 µM 94.2% | [12]; at 3.7 µM 85% | [12]; at 11.0 µM 91% | [12]; at 33.0 µM 84% | [12]; at 100.0 µM 94% | [13]; at 3.7 µM 73% | [13]; at 11.0 µM 92% | [13]; at 33.0 µM 94% | [13]; at 100.0 µM 94% | [14]; at 1.2 µM 73% | [14]; at 3.7 µM 91% | [14]; at 11.0 µM 94% | [14]; at 33.0 µM 94% | [14]; at 100.0 µM 93% | [15]; [18] 94% | [15]; at 50.0 µM 98.2%
inactive: [2]; at 1.2 µM -1% | [2]; at 3.7 µM 22% | [2]; at 11.0 µM 42% | [2]; at 33.0 µM 49% | [2]; at 100.0 µM 60% | [3]; at 1.2 µM 41% | [3]; at 3.7 µM 67% | [4]; at 1.2 µM 10% | [4]; at 3.7 µM 61% | [5]; at 1.2 µM 66% | [5]; [17] 12% | [6]; at 1.2 µM 12% | [6]; at 3.7 µM 32% | [6]; [17] 2% | [7]; at 1.2 µM 37% | [7]; at 3.7 µM 61% | [8]; [17] 6% | [9]; at 1.2 µM 12% | [9]; at 3.7 µM 25% | [9]; at 11.0 µM 41% | [9]; at 33.0 µM 47% | [9]; at 100.0 µM 66% | [10]; [17] -4% | [10]; [18] 54% | [11]; at 1.2 µM -1% | [11]; at 3.7 µM 42% | [11]; [17] -3% | [11]; at 11.0 µM 29% | [11]; at 33.0 µM 33% | [11]; [18] 57% | [11]; at 100.0 µM 29% | [12]; at 1.2 µM 44% | [13]; at 1.2 µM 25% | [15]; [17] 8%

N#CCC(=O)N/N=C(\c1ccccc1)C(c1ccccc1)C1(O)C(=O)Nc2c(Cl)ccc(Cl)c21 (stereo unspecified)
inactive: [1]; at 1.2 µM 0% | [1]; at 3.7 µM 0% | [1]; at 11.0 µM 3% | [1]; at 33.0 µM 9% | [1]; at 100.0 µM 11% | [2]; at 1.2 µM 0% | [2]; at 3.7 µM 0% | [2]; at 11.0 µM 0% | [2]; at 33.0 µM -1% | [2]; at 100.0 µM -3% | [3]; at 1.2 µM 2% | [3]; at 3.7 µM 10% | [3]; at 11.0 µM 15% | [3]; at 33.0 µM 24% | [3]; at 100.0 µM 32% | [4]; at 1.2 µM 1% | [4]; at 3.7 µM -1% | [4]; at 11.0 µM -3% | [4]; at 33.0 µM -2% | [4]; at 100.0 µM 19% | [5]; at 1.2 µM 5% | [5]; at 3.7 µM 0% | [5]; [17] 7% | [5]; at 11.0 µM 8% | [5]; at 33.0 µM 15% | [5]; [18] 51% | [5]; at 50.0 µM 43.8% | [5]; at 100.0 µM 25% | [6]; at 1.2 µM 3% | [6]; at 3.7 µM 4% | [6]; [17] -11% | [6]; at 11.0 µM 4% | [6]; at 33.0 µM 6% | [6]; [18] 36% | [6]; at 50.0 µM 41% | [6]; at 100.0 µM 11% | [7]; at 1.2 µM 3% | [7]; at 3.7 µM 7% | [7]; at 11.0 µM 10% | [7]; at 33.0 µM 27% | [7]; at 100.0 µM 39% | [8]; [17] 4% | [8]; [18] 39% | [8]; at 50.0 µM 51.8% | [9]; at 1.2 µM -1% | [9]; at 3.7 µM -2% | [9]; at 11.0 µM -2% | [9]; at 33.0 µM -8% | [9]; at 100.0 µM -11% | [10]; [17] 9% | [10]; [18] 10% | [10]; at 50.0 µM 6.8% | [11]; at 1.2 µM 2% | [11]; at 3.7 µM 5% | [11]; [17] 8% | [11]; at 11.0 µM 11% | [11]; at 33.0 µM 15% | [11]; [18] 30% | [11]; at 50.0 µM 30.3% | [11]; at 100.0 µM 24% | [12]; at 1.2 µM 0% | [12]; at 3.7 µM 8% | [12]; at 11.0 µM -3% | [12]; at 33.0 µM -3% | [12]; at 100.0 µM 1% | [13]; at 1.2 µM 0% | [13]; at 3.7 µM -1% | [13]; at 11.0 µM -1% | [13]; at 33.0 µM 0% | [13]; at 100.0 µM 18% | [14]; at 1.2 µM -1% | [14]; at 3.7 µM 0% | [14]; at 11.0 µM 1% | [14]; at 33.0 µM 11% | [14]; at 100.0 µM 37% | [15]; [17] 6% | [15]; [18] -6% | [15]; at 50.0 µM 69.2% | [16]; at 1.2 µM 3% | [16]; at 3.7 µM 8% | [16]; at 11.0 µM 15% | [16]; at 33.0 µM 24% | [16]; at 100.0 µM 39%
